Assay results published in PubChem BioAssay AID493209 (National Center for Advancing Translational Sciences (NCATS), 2011).
Active and inactive are the calls of the source.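 How the source made its calls: active means compounds that raised 12-lipoxygenase product formation in the cuvette follow-up test, with a fitted potency; inactive means the rest, inconclusive results apart.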

biological target: Polyunsaturated fatty acid lipoxygenase ALOX12 (Homo sapiens) (UniProt P18054); assay: Activators of 12-hLO (12-human lipoxygenase): 12hLO Cuvette-Based Hit Validation Assay of Followup Compounds; conditions: purified 12-hLO, cuvette UV 234 nm product formation
Method: The enzyme activity of 12-hLO was determined by a direct measurement of product formation by monitoring the absorbance at 234 nm in a 2 mL cuvette. IC50 values of inhibitors were obtained by measuring the enzymatic rate at a variety of concentrations (Carroll et al, Segraves et al). This assay was used to validate active or inconclusive putative activators identified in the primary screen (see related BioAssay AIDs). Assay Provider: Holman, T.R., University of California, Santa Cruz Screening Center PI: Austin, Christopher P. Screening Center: NIH Chemical Genomics Center
For control experiments, 2 mL of substrate buffer (10 uM arachidonic acid / 25 mM HEPES / 0.01% (v/v) Triton X-100, pH 8.0) was aliquoted in a cuvette with a magnetic stir bar. After equilibrium was ensured, an aliquot of inhibitor solvent was added (DMSO), and equilibrium was once again assured. The reaction was started by adding enzyme to the cuvette and the reaction was followed until completed. The inhibition experiments were performed as above, except the actual inhibitory compound was added instead of vehicle. To achieve an IC50, typically 5 concentrations of the inhibitor were studied. If the inhibitor concentration was constant, then five different reaction volumes were used. Step \ Parameter \ Value \ Description 1; UV-Vis; 234 nm; Equilibration 2; Reagent; 2 mL; Substrate buffer 3; UV-Vis; 234 nm; Equilibration 4; Reagent; varies; Compound 5; UV-Vis; 234 nm; Equilibration 6; Reagent; 50-200 nM; Enzyme 12-hLO 7; UV-Vis; 234 nm; Enzymatic reaction Step \ Notes 1; Blank cuvette to air. 2; 10 uM AA, 25 mM HEPES, 0.01% Triton X-100, pH 8. 3; No change in absorbance ensured. 4; Compound vehicle or compound in various concentrations depending on potency. 5; No change in absorbance ensured. 6; Enzyme concentration to achieve reaction rate between 0.02 and 0.04 AU/s. 7; Enzymatic reaction visualized until completion.

Polyunsaturated fatty acid lipoxygenase ALOX12 (Homo sapiens), sequence (P18054 whole entry, looked up): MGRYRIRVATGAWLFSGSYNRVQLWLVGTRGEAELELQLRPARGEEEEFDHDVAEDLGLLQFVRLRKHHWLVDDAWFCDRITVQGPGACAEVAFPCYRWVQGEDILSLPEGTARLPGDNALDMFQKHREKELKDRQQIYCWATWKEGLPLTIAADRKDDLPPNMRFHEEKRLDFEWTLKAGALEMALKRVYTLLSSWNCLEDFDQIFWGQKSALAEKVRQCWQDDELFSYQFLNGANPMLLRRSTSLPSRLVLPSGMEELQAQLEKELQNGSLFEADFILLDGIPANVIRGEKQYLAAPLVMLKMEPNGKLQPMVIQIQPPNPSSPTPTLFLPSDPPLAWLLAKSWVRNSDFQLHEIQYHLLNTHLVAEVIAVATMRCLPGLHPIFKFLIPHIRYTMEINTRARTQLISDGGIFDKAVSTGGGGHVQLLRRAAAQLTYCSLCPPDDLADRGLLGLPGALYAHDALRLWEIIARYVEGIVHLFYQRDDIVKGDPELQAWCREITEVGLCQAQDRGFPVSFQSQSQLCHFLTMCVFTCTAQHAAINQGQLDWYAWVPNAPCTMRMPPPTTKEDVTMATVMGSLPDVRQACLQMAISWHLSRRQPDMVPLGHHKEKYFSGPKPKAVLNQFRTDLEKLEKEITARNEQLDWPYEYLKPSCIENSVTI

Compound | outcome | Potency
Cc1ccc(S(=O)(=O)Nc2ccc(NC(=O)Nc3cccc(C(F)(F)F)c3)cc2)cc1 | inactive | –
CCOc1ccc(-c2[nH]ncc2Oc2cccc(OC)c2)c(O)c1 | inactive | –
CC(Oc1ccc(Cl)cc1Cl)C(=O)Nc1ccc(S(=O)(=O)Nc2cnc3ccccc3n2)cc1 (centres undefined) | inactive | –
O=C(CSc1n[nH]c(-c2ccccc2)n1)c1ccc(O)c(O)c1 | inactive | –
Oc1ccc(C2=Nn3c(nnc3-c3ccco3)SC2)cc1O | inactive | –
Cc1cc(Cl)cc(Cl)c1OCC(=O)NCc1ccco1 | inactive | –
Cc1oc2c(O)c(O)ccc2c(=O)c1-c1cnn(-c2ccccc2)c1 | inactive | –
CCCOC(=O)c1ccc(Oc2c(-c3ccc(O)cc3O)n[nH]c2C)cc1 | inactive | –
Cc1nc(N)sc1-c1csc(N(C)c2ccc(O)cc2)n1 | inactive | –
COc1cccc(CNc2ccc(S(=O)(=O)Nc3nccs3)cc2)c1O | inactive | –
O=C1c2ccccc2NC(c2ccc(Cl)cc2Cl)N1O (centres undefined) | – | 53.1 µM (active)
COc1ccc(NC2=NCC(Cc3ccc(Br)cc3)S2)cc1 (centres undefined) | inactive | –
O=C(Nc1nnc(-c2ccc(Cl)cc2)o1)c1ccccc1Br | inactive | –
CC1=NN(c2ccc(Cl)cc2)C(=O)C1C(c1cccc(O)c1)c1c(C)[nH]n(-c2ccc(Cl)cc2)c1=O (centres undefined) | inactive | –
Cc1[nH]nc(-c2ccc(O)cc2O)c1Oc1ccccc1 | inactive | –
c1ccc(-c2nc(NCc3cccnc3)c3oc4ccccc4c3n2)cc1 | inactive | –
Cc1ccc(NC(=O)Nc2cccs2)c(Cl)c1 | inactive | –
Cc1ccc(C(=O)/C=C/c2c[nH]c3ccccc23)cc1 | inactive | –
Oc1ccccc1-c1cc(-c2cccc(F)c2)n[nH]1 | inactive | –
